# Like-named read-outs stand apart in the source and are kept apart here.
# Assays:
# Design in all cases: species or system human, MV4-11 + K-562 + COLO205 + SK-N-BE2 + OVCAR-8
# [1] = system: PIK3CA; conditions: read-out: apparent Kd, n = 1
# [2] = system: PIK3C3; conditions: read-out: apparent Kd, n = 1
# [3] = system: ROCK2; conditions: read-out: apparent Kd, n = 1
# [4] = system: ROCK1; conditions: read-out: apparent Kd, compound concentrations: 100 nM and 1000 nM (sheet 'Samples'), n = 1
# [5] = system: TESK1; conditions: read-out: apparent Kd, n = 1
# [6] = compound concentrations: 100 nM and 1000 nM (sheet 'Samples'), CATDS: 1
# [7] = compound concentrations:100 nM and 1000 nM (sheet 'Samples')
smiles,measurement,setting,value
COc1cccc(-n2ncc3c(N/N=C/c4cccc(F)c4)ncnc32)c1 [GW817394X],potency estimated from few doses,[1]; [6],237 nM
Nc1ncc(-c2ccc3nccc(-c4ccncc4)c3c2)cc1S(=O)(=O)N1CCCCC1 [GSK1693850A],potency estimated from few doses,"[2]; compound concentrations: 100 nM and 1000 nM (sheet 'Samples'), CATDS: 6.5868178094699706E-2",1120 nM
same,potency estimated from few doses,"[1]; compound concentrations: 100 nM and 1000 nM (sheet 'Samples'), CATDS: 0.402374173970307",6.74 nM
CC(C)c1ccc(O)cc1Nc1ccnc2ccc(C(F)(F)F)cc12 [GW482059X],potency estimated from few doses,"[1]; compound concentrations: 100 nM and 1000 nM (sheet 'Samples'), CATDS: 0.44189081373448802",239 nM
CSc1nn2c(=O)cc(N3CCOCC3)nc2n1Cc1cccc(Cl)c1Cl [GSK2347225A],potency estimated from few doses,"[2]; compound concentrations: 100 nM and 1000 nM (sheet 'Samples'), CATDS: 0.39036921617708198",41 nM
O=C(NCCNc1ccnc(Nc2ccc(F)cc2)n1)Nc1ccccc1F [GSK1379880A],potency estimated from few doses,"[1]; compound concentrations: 100 nM and 1000 nM (sheet 'Samples'), CATDS: 0.78372192939813501",233 nM
CCn1c(-c2nonc2N)nc2ccccc21 [SB-693162],potency estimated from few doses,[3]; [7],1820 nM
O=c1cc(N2CCOCC2)nc2n(Cc3ccc(F)c(Cl)c3)ccn12 [GSK2297099A],potency estimated from few doses,[2]; [7],912 nM
same,potency estimated from few doses,[1]; [7],186 nM
COc1ncc(-c2cc(-c3ncc(CN4C[C@@H](C)O[C@@H](C)C4)o3)c3cn[nH]c3c2)cc1NS(C)(=O)=O [GSK2292767],potency estimated from few doses,"[2]; compound concentrations: 100 nM and 1000 nM (sheet 'Samples'), CATDS: 0.16198268418526299",70.7 nM
same,potency estimated from few doses,"[1]; compound concentrations: 100 nM and 1000 nM (sheet 'Samples'), CATDS: 0.29964038012822602",9.18 nM
CN(C)CCOc1ccc(-c2cc(-c3ccc(Cl)c(O)c3)c(-c3ccncc3)[nH]2)cc1.CN(C)CCOc1ccc(-c2cc(-c3ccc(Cl)c(O)c3)c(-c3ccncc3)[nH]2)cc1.Cl.Cl [SB-684387-B],potency estimated from few doses,"[1]; compound concentrations: 100 nM and 1000 nM (sheet 'Samples'), CATDS: 0.97128160740856295",16 nM
Nc1ncnc2c1nc(-c1ccccc1)n2-c1ccccc1 [SKF-97293],potency estimated from few doses,[1]; [6],284 nM
O=c1cc(N2CCOCC2)nc2n(Cc3cccc(Cl)c3)ccn12 [GSK2296823A],potency estimated from few doses,[2]; [7],667 nM
CN(C)S(=O)(=O)c1cc(-c2ccc3nccc(-c4cccc(S(N)(=O)=O)c4)c3c2)cnc1N [GSK1669921A],potency estimated from few doses,"[1]; compound concentrations: 100 nM and 1000 nM (sheet 'Samples'), CATDS: 0.37789009746554098",23 nM
Cl.NC(=O)c1cccc(Nc2nccc(Nc3ccc(Oc4c(Cl)cccc4Cl)c(Cl)c3)n2)c1 [GW659009A],potency estimated from few doses,"[1]; compound concentrations: 100 nM and 1000 nM (sheet 'Samples'), CATDS: 0.34504160600825701",183 nM
Nc1nonc1-c1nc2cnccc2n1C1CC1 [SB-736302],potency estimated from few doses,[4]; CATDS: 0.19196895649818499,1820 nM
same,potency estimated from few doses,"[3]; compound concentrations: 100 nM and 1000 nM (sheet 'Samples'), CATDS: 0.21159695131376299",1380 nM
CC1=C(C(=O)Nc2cc3cn[nH]c3cc2F)C(c2ccc(C(F)(F)F)cc2)CC(=O)N1 (stereo not shown) [GSK429286A],potency estimated from few doses,[4]; CATDS: 0.46177660943925602,57.8 nM
same,potency estimated from few doses,"[3]; compound concentrations: 100 nM and 1000 nM (sheet 'Samples'), CATDS: 0.48334108773041601",53 nM
CN(C)CCCn1c(-c2nonc2N)nc2cnccc21 [SB-751399-B],potency estimated from few doses,[4]; CATDS: 0.43789550307339298,1470 nM
same,potency estimated from few doses,"[3]; compound concentrations: 100 nM and 1000 nM (sheet 'Samples'), CATDS: 0.58263169675533599",821 nM
CC1=C(C(=O)Nc2ccc3[nH]nc(C)c3c2)C(c2ccc(C(F)(F)F)cc2)CC(=O)N1 (stereo not shown) [GSK466314A],potency estimated from few doses,[4]; CATDS: 0.49623940575875802,94.4 nM
same,potency estimated from few doses,"[3]; compound concentrations: 100 nM and 1000 nM (sheet 'Samples'), CATDS: 0.50381802643412599",91.6 nM
CC1=C(C(=O)Nc2ccc3[nH]ncc3c2)C(c2ccc(F)cc2)N=C(c2ccc(C(F)(F)F)nc2)N1 (stereo not shown) [GSK317354A],potency estimated from few doses,[4]; CATDS: 0.52745543701192599,630 nM
same,potency estimated from few doses,"[3]; compound concentrations: 100 nM and 1000 nM (sheet 'Samples'), CATDS: 0.475261399355146",777 nM
N#Cc1ccc(C(=O)c2cnn(-c3ccc(F)cc3)c2N)cc1 [RO1153198-000],potency estimated from few doses,"[5]; compound concentrations: 100 nM and 1000 nM (sheet 'Samples'), CATDS: 0.53853377364092803",1530 nM
CCCNC(=O)Nc1ccc(N(C)c2ccnc(NC3CC3)n2)cc1 [GW818933X],potency estimated from few doses,"[5]; compound concentrations: 100 nM and 1000 nM (sheet 'Samples'), CATDS: 0.44455887865749399",1860 nM
Cl.NC(=O)c1cccc(Nc2nccc(Nc3ccc(Oc4cccc(Cl)c4)c(Cl)c3)n2)c1 [GW659008A],potency estimated from few doses,[5]; [6],1780 nM
COC(=O)c1cccc(NC(=O)NC2CCN(c3ccnc(Nc4ccc(F)cc4)n3)C2)c1 (stereo not shown) [GSK1379725A],potency estimated from few doses,[5]; [6],1320 nM
Cc1nnc(-c2ccc(C)c(-c3ccc(C(=O)O)cc3)c2)o1 [GW608005X],potency estimated from few doses,[5]; [7],900 nM

# Reference: article PMC11062922 (Nature Chemical Biology, 2023)
